# PTK2B oligo ant: Pyk2 (human) oligomerization antagonism; Q14289; z-score (the deposit names both 25 µM and 10 µM); AID 1347419; Q293 cells, Pyk2 FERM NanoBiT luminescence; stronger effect = lower value; hit rate 0.83% among 99,000;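 active = Z-score of -3 or lower, scaled per plate to the spread of control and sample wells; inactive = z-score above -3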;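 also: negative z-score means lost luminescence so less FERM oligomerization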
# CYP2C9 inh: human CYP2C9 inhibition; P11712; CYP2C9 Supersomes, luciferin-H conversion, luminescence; inhibition, % at 5 µM; hit rate 20% among 96,000;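 active = blocking of liver enzyme CYP2C9 beyond about 50% at 5 µM, limit read from the data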
# Target sequence (P11712 whole entry, looked up): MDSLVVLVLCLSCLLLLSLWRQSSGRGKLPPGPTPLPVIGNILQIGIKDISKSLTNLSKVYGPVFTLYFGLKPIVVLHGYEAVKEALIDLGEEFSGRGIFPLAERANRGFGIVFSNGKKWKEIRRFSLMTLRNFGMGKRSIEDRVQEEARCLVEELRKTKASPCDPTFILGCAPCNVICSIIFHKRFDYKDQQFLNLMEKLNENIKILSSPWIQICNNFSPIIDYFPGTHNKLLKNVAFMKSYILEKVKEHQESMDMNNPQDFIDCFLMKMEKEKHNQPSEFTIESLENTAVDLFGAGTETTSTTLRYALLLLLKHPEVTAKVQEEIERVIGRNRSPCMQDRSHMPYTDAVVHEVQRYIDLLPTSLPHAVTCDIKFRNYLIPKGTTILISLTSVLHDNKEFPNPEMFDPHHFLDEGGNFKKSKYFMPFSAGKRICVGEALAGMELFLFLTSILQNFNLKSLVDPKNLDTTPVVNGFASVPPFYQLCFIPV
# CYP2C19 act: cytochrome P450 2C19 (human) activation; recombinant CYP2C19, luciferin-H EGE luminescence; stronger effect = higher value; 0 = fully inhibited enzyme, 1 = untreated enzyme; activation factor at 5 µM; P33261; 96,000 tested, under 10 active;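 active = activation factor of at least 2 at 5 µM in the primary screen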;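 also: 0 = wells with 2.5 mM tranylcypromine and 1 = vehicle-only wells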
# CYP2C9 act: CYP2C9 (human) activation; P11712; recombinant CYP2C9, luciferin-H conversion, luminescence; stronger effect = higher value; factor 1 = untreated enzyme, 0 = blocked; activation factor at 5 µM; hit rate 1.4% among 96,000; AID 1024;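 active = activation factor of 2 or more for CYP2C9 at a 5 µM dose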;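 also: 0 = sulfaphenazole-blocked wells and 1 = vehicle-only wells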
# CYP2C19 inhib: inhibitors of human CYP2C19 | P33261 | CYP2C19 Supersomes, luciferin-H EGE luminescence, 30 min | inhibition, % at 5 µM | hit rate 21% among 96,000;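 active = CYP2C19 inhibition above a set limit at 5 µM in the primary screen, cut at about 50% in these data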;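 also: plate controls were negative control wells for no effect and 2.5 mM tranylcypromine positive control for full effect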
# Numbers without * were called inactive; . = no result shown. This is a sample that favours compounds with a hit; in the whole collection about 28% have one here.
SMILES,PTK2B oligo ant,CYP2C9 inh,CYP2C19 act,CYP2C9 act,CYP2C19 inhib
CC1=C(C(=O)Nc2ccccc2)C(c2cccs2)n2nnnc2N1 (stereo not drawn),0.65,34,0.6,0.7,37
CCOC(=O)/C(C#N)=C1/C=CN(c2ccccc2)C=N1,0,31,1,0.7,0
COc1ccc(NC(=O)CSc2nnc(C)n2Cc2ccccc2)cc1,-0.46,8,0.7,0.9,30
O=C(NCc1ccccc1)c1cc2ccccc2o1,1.2,-3,0.5,1,46
CCc1ccc(OCc2nnc(SCC(=O)N3CCN(c4ccccc4)CC3)o2)cc1,1.6,.,.,.,.
Cn1c(C(=O)NC2CCCC2)cc2c(=O)n(C)c3ccccc3c21,.,5,0.4,1,56*
CCN(CC)S(=O)(=O)c1ccc(NC(=O)c2ccc(N(C)S(C)(=O)=O)cc2)cc1,-0.68,.,.,.,.
COc1cccc(-n2cnc3cccc(N)c32)c1,-0.15,-125,0.6,2.3*,37
COc1ccc(NC(=O)C(=O)N/N=C/c2cc(C)n(-c3cccc(Cl)c3Cl)c2C)c(OC)c1,0.04,33,0.3,0.7,72*
Cc1sc2ncnc(Oc3ccc(-n4ccnc4)cc3)c2c1C,-0.2,99*,0,0,100*
O=[N+]([O-])c1ccc(N2CCN(c3ccc(Cl)nn3)CC2)cc1NC1CC1,-0.75,.,.,.,.
COCCn1cc(C(=O)c2ccccc2OCC(=O)Nc2cc(C)on2)cc(C#N)c1=O,-1.7,42,0.7,0.6,32
Cc1noc(C)c1C(=O)Nc1ccccc1-c1ccccc1,2.2,19,0.8,0.8,24
O=C(NNc1c2ccccc2nc2ccccc12)c1ccc(O)cc1O,-2.9,71*,0.3,0.3,66*
COc1cccc(NC(=O)c2nn(C)cc2Br)c1,0.17,.,.,.,.
CC1(C)CC(=O)C2=C(C1)OC(N)=C(C#N)C21C(=O)N(Cc2ccccc2Cl)c2ccccc21 (stereo not drawn),-0.64,94*,0.1,0.1,86*
CCC(C)(C)n1nnnc1CN(Cc1ccc(Cl)cc1)Cc1ccco1,-0.15,96*,0,0,97*
Cc1nc2ccc(S(=O)(=O)NCC(=O)N3CCc4ccccc4C3)cc2s1,1.2,37,0.3,0.6,66*
O=C(CCN1C(=O)C2C3C=CC(C3)C2C1=O)Nc1ccc2ncccc2c1 (stereo not drawn),0.85,12,0.9,0.9,12
CCOC(=O)c1[nH]c(C)c(C(=O)c2cc(F)ccc2F)c1C,-1.3,93*,0.1,0.1,95*
CC(C)n1c(SCC(=O)Nc2ccccc2)nc2c1c(=O)n(C)c(=O)n2C,-0.37,.,.,.,.
COc1ccc(NC(=O)c2cc(C3CC3)on2)c(OC)c1,.,-189,1,2.9*,-3
Cc1ccc(-c2cnn(-c3cccc([N+](=O)[O-])c3)c2N)cc1,-0.67,-20,0.6,1.2,38
Cc1ccccc1OC(C)C(=O)NC1CCCC1 (stereo not drawn),0.03,42,0.3,0.6,74*
CCC(C(=O)NC1CCCC1)N(Cc1ccco1)C(=O)Cn1nnc(-c2ccc(C)cc2)n1 (stereo not drawn),-0.45,72*,0.2,0.3,83*
CCCSc1nnc(NC(=O)c2sc3nc(-c4cccs4)ccc3c2N)s1,0.01,53*,0.6,0.5,36
CN(Cc1ccccc1)C(=O)CCNS(=O)(=O)c1ccc2c(c1)oc(=O)n2C,1.7,17,0.5,0.8,49
O=C(CSc1ccc(Cl)cc1)Nc1ccc(N2CCN(C(=O)c3ccco3)CC2)cc1,-0.4,64*,0.6,0.4,45
Cc1cccc(-c2nsc(SCC(=O)NCc3ccco3)n2)c1,0.97,68*,0.8,0.3,21
Cc1cc2nnc(SC3CCOC3=O)n2c2ccccc12 (stereo not drawn),0.25,-108,1,2.1*,-1

# Screens from PubChem.
